Source: PubChem BioAssay
Most compounds without a hit are left out; they make up all but 6.1% or so of the library.
D1 potentiator: potentiators of human D1 dopamine receptor. AID 504651. HEK293 TREx D1 cells, calcium flux, dopamine EC20 potentiation. 360,000 tested, 0.036% active. potentiation, % at 10 µM. P21728; in the data active = potentiation above about 30%; note: 0% is about no effect
DRD3 agonist: agonists of human D3 dopamine receptor. AID 652048. P35462. max activation, %. D3R DiscoveRx beta-arrestin cells, luminescence, 90 min. 410,000 tested, 0.58% active; in the data active = max activation above about 30%; note: 0% is about no effect
Target sequence (P35462 whole entry, looked up): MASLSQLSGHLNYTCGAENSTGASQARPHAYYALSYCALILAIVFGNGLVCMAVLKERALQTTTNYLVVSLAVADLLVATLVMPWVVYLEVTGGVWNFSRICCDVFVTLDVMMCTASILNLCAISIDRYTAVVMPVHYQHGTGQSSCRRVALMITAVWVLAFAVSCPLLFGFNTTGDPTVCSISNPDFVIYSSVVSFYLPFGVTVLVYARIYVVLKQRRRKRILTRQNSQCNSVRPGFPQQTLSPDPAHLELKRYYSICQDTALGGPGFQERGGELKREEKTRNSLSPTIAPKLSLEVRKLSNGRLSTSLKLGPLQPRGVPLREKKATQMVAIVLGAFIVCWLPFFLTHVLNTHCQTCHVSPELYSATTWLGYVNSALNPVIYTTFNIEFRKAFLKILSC
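Agonist mode: compounds and dopamine controls were applied to plated cells for 90 min at 37 degrees C after an overnight attachment at 1500 cells/well. Luminescent read-out followed 30 - 60 minutes at room temperature with DiscoveRx detection reagent.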
D1 agonist: activates the human D1 dopamine receptor; activation, % at 2 µM; AID 504660; 360,000 tested, 1% active; HEK293 T-REx D1 cells, calcium flux, agonist mode; in the data active = activation above about 30%; note: 0% is about no effect
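Inducible HEK293 T-REx D1 cells, force-coupled to calcium signalling, were plated at 4000 cells/well with tetracycline and held overnight at 30 C. After no-wash calcium dye loading, compound-evoked calcium rise over 180 s flagged agonists.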
ERG Ets-DNA blk: blocks human ERG Ets domain binding to DNA. P11308. fluorescence polarization, His-ERG Ets domain / labelled DNA. Potency, µM (top dose mostly 76.9 µM), for inactives: at the highest dose FP activity, negative = inhibition, actives largely listed as inhibitors. 370,000 tested, 0.028% active; active = well fitted inhibition curve with a large enough effect in the polarisation, with a control signal flat; inconclusive = small, poorly fitted or top-dose-only effect, or effect the other way, or a change in a side signal; inactive = no such curve, though single readings can be large or run the other way; the % refers to the polarisation;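 note: polarization taken with two DNA probes labelled with fluorescein and Texas red; potency is the fitted concentration of half-maximal effect; % of control where 0% means no effect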
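His-tagged ERG Ets domain (1 uM in the protein solution; 300mM KCl, 50mM Tris-HCl, 1mM EDTA, 1mM DTT, pH 7.5) received compound, then a probe mix of 5 nM fluorescein-DNA and 100nM Texas-615-DNA. Fluorescence polarization was read for both dyes.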
D1 antag: blocks dopamine activation of the human D1 receptor | activity change, negative = inhibition, % at 10 µM | P21728 | 360,000 tested, 3.2% active | HEK293 TREx D1 cells, calcium flux, dopamine EC80; stronger effect = lower value; in the data active = activity change below about -30%; note: % is set by controls: 0 for no effect and ±100 for the full control effect
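Kinetic fluorescence of a calcium dye serves as the read-out. D1-expressing Hek293 Trex cells, induced overnight at 30 C, are exposed to compound for 180 s before an EC80 dopamine addition, then read 180 s further.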
DRD3 antagonist: blocks the human D3 dopamine receptor; D3R cells, DiscoveRx beta-arrestin luminescence, antagonist mode; stronger effect = lower value; max response, negative = inhibition, %; 360,000 tested, 2.5% active; in the data active = max response below about -50%; inconclusive = no clear call, values can overlap the other calls; note: % is set by controls: 0 for no effect and ±100 for the full control effect
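Cells expressing the human receptor were seeded at 1500 cells/well, incubated overnight at 37 degrees C in 5% CO2, then exposed to library compounds with dopamine controls for 90 minutes at 37 degrees C before luminescent detection.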
* hit, by the source's call; ? = inconclusive; . = no result shown.

SMILES	D1 potentiator	DRD3 agonist	D1 agonist	ERG Ets-DNA blk	D1 antag	DRD3 antagonist
COc1cc(NC(=O)c2ccc(OCc3c(C)noc3C)c(OC)c2)cc(OC)c1	.	-16.9	.	9.5%	.	1.2
CS(=O)(=O)C1=NSC2=NC(=O)/C(=C\c3cccn3-c3ccc(Cl)cc3)C(=N)N21	-5.0	-12.1	3.5	31.5%	-35.7*	-6.4
CCc1ccccc1NS(=O)(=O)c1ccc2c(c1)CCN2C(=O)C1CC1	0.7	6.0	10.0	5.2%	-3.2	.
O=C(Cn1nc(C(F)(F)F)cc1C1CC1)Nc1ccccc1F	-3.0	2.0	12.8	-3.7%	-2.4	5.5
CC(=O)Nc1ccc(NC(=O)C2CCN(C(=O)C3CC(=O)N(c4ccc(C)cc4)C3)CC2)cc1 (stereo unspecified)	-3.0	5.5	2.7	-11.6%	3.4	2.5
COc1ccc(-c2nnc3ccc(SCC(=O)N4CCOCC4)nn23)cc1	-5.0	0.0	1.4	17.5%	-7.0	-9.9
Clc1ccc(N2CCN(Cc3ccc(Br)o3)CC2)cc1	-7.5	-22.2	0.9	0.9%	-3.4	-52.3*
CCn1ccc(C(=O)Nc2cccc(Cl)c2)n1	-0.5	12.9	-0.9	-8.6%	11.9	-6.6
Cn1/c(=N/N=C/c2ccc([N+](=O)[O-])cc2)sc2ccccc21	3.2	.	30.4*	.	3.2	.
O=C(COC(=O)c1ccc(F)c(S(=O)(=O)N2CCOCC2)c1)NCCc1ccccc1	-2.8	4.4	3.5	2.5%	-3.6	0.5
Cn1c(/C=C(\C#N)C(N)=S)ccc1-c1ccc(Br)cc1	-9.6	-2.9	1.3	16.8%	-36.8*	-10.8
CC(C)NC(=O)c1cc2c(C(F)(F)F)nn(C)c2s1	3.7	3.4	-1.4	-0.2%	-18.3	16.9
COc1cc(/C=C2\CCC/C(=C\c3ccc(O)c(OC)c3)C2=O)ccc1O	3.5	-6.8	12.4	26.6%	-16.2	13.5
Cc1[nH]c2c(Cl)cccc2c(=O)c1CN1CCCC1	-2.6	-32.9	1.7	-3.9%	13.4	-65.3*
O=C(c1ccco1)N1CCc2[nH]nc(-c3ccc(Cl)cc3)c2C1	0.9	2.7	2.8	1.4%	-30.4*	-14.6
CCc1ccccc1NC(=O)c1nc(-c2ccncc2)no1	2.3	4.5	-1.6	-2.5%	0.8	.
CCCCCc1cc(=O)oc2c(C(CCN(CC)CC)c3ccc(OC)cc3)c(OC)cc(OC)c12 (stereo unspecified)	-12.8	-29.4	40.5*	1.1%	-39.4*	-20.5
O=C(NCc1ccc(C(F)(F)F)cc1)c1cccc2c(-c3ccc(F)c(F)c3)coc12	.	-1.2	.	.	.	0.0
COc1cc(-c2c(-c3ccsc3)sc3ccccc23)cc(OC)c1OC	-1.3	12.4	-1.7	8.3%	.	38.1
O=C(CN1CCN(Cc2ccccc2)CC1)NC(=O)NC1CCCCC1	1.1	-1.1	0.9	-20.2%	13.5	-2.5
CCc1nnc(NC(=O)CSc2ncnc3scc(-c4ccc(C)cc4)c23)s1	1.0	51.4*	0.8	-7.4%	-2.4	29.9
CC(=O)c1c(C)[nH]c(C(=O)COc2cc(C)ccc2C(C)C)c1C	-14.9	11.2	18.8	-2.7%	-36.3*	20.9
COc1ccc(CCNc2nc(-c3ccc(OC)c(OC)c3)cc(C(F)(F)F)n2)cc1OC	-0.3	38.1*	8.1	-2.0%	-19.8	.
Cc1cc(NC(=O)CSc2nnc(CNC(=O)c3cccc(C(F)(F)F)c3)o2)no1	-2.1	4.8	1.7	-6.5%	22.3	-12.1
O=C1c2cccnc2C(=O)N1Cc1ccc2c(c1)OCO2	3.8	40.6*	2.4	0.7%	1.7	21.7
SMILES	D1 potentiator	DRD3 agonist	D1 agonist	ERG Ets-DNA blk	D1 antag	DRD3 antagonist
CN(Cc1ccccc1)c1oc(COc2ccccc2F)nc1C#N	.	-7.1	28.9	6.5%	-33.0*	2.4
CNC(=O)c1[nH]cnc1C(=O)Nc1ccc(F)cc1	-0.2	0.4	0.4	-6.0%	-9.9	8.9
CCOC(=O)C1CCN(C(=O)C2COc3ccccc3C2)CC1 (stereo unspecified)	0.8	-10.8	1.4	10.3%	8.0	.
CN1CCN(C(c2ccc(Cl)cc2)c2cc(Cl)c3cccnc3c2O)CC1 (stereo unspecified)	4.5	-22.3	5.4	0.3%	7.3	-98.5*
S=c1[nH]nc(-c2ccco2)n1/N=C/c1ccc(Cl)cc1Cl	0.7	1.3	0.7	-0.2%	-16.5	-53.7*
Cc1ccccc1N1C(=O)CC(Sc2nnc(-c3ccccc3)o2)C1=O (stereo unspecified)	-2.7	-11.1	2.6	10.1%	-1.7	-78.9*
Cc1cccc2c1cnn2C(=O)CCC(=O)N1CCC(C)CC1	4.9	0.9	1.2	6.1%	15.5	-57.3*
Cc1cc(C(=O)CSc2ncn[nH]2)c(C)n1-c1cccc(S(=O)(=O)N2CCOCC2)c1	-3.9	1.7	-0.1	-8.2%	-2.3	6.9
CC(C)NS(=O)(=O)c1ccc(NC(=S)NC(=O)c2cccc([N+](=O)[O-])c2)cc1	-1.2	-59.3	6.0	-3.0%	9.3	-94.1*
O=C(NC1CC2CCC(C1)N2Cc1ccccc1)c1cccc(F)c1 (stereo unspecified)	-7.8	-3.9	3.5	1.2%	-50.3*	-117.1*
Cc1cc(NC(=O)CSc2nc(-c3ccc(Cl)cc3)cs2)no1	-2.6	0.1	2.4	-5.6%	-45.9*	4.0
Cc1ccc(C)c(N2CCN(C(=O)c3ccc(CS(=O)Cc4ccc(Cl)cc4)o3)CC2)c1 (stereo unspecified)	-4.3	3.3	5.0	-7.9%	8.0	-13.2
CS(=O)(=O)N1N=C(c2ccco2)CC1c1ccc(Cl)cc1 (stereo unspecified)	6.0	-7.0	1.3	.	-4.8	22.2
C=CCNc1nc(NCC)nc(N2CCOCC2)n1	-9.7	11.7	0.5	-4.3%	-9.2	0.0
Cc1ccc(S(=O)(=O)N2[C@@H](c3cccc(Cl)c3)C(C(=O)O)=CC[C@H]2c2ccc(C(C)C)cc2)cc1	-12.1	0.0	6.7	-7.0%	-35.1*	8.0
CC(SCc1ccc(C(=O)O)o1)c1ccc(C(=O)O)o1 (stereo unspecified)	-12.1	-3.6	2.2	14.5%	0.7	-10.5
COc1ccccc1C/C(N)=N/OC(=O)COc1cccc(C)c1	0.2	-2.2	5.8	.	2.1	3.4
COc1ccc(OCC#CCNC(C)(C)C)cc1	-1.9	-4.1	2.4	-1.8%	-1.4	-68.8*
CC(C)c1ccc(NC(=O)[C@H](NC(=O)[C@@H]2Cc3ccccc3CN2)c2ccccc2)cc1	-2.2	-18.7	8.1	6.4%	12.1	-97.7*
